Compounds with a hit are over-represented: about 2.5% of the library has one in this group of screens.
Vaccinia mCherry = qHTS for Stage-Specific Inhibitors of Vaccinia Orthopoxvirus: mCherry Reporter Primary qHTS; Vaccinia virus mCherry reporter infection, fluorescence; Potency, µM (doses to about 36.5 µM), for the others: top-dose activity change, negative = inhibition, actives largely listed as inhibitors; 0.63% of 310,000 active; AID 720579, 2013; calls by dose curve; tested in A549 cells; further: nearly all actives have a fitted effect of over 35% in size
Marburg entry inh = qHTS for inhibitors of binding or entry into cells for Marburg Virus | 1.8% of 300,000 active | Marburg virus pseudotyped entry inhibition, cell reporter | Potency, µM (series often up to 37.8 µM), without a hit: top-dose activity change, negative = inhibition, hits mostly inhibitors; calls by dose curve; tested in HEK293 cells
VACV Venus inh = qHTS for Stage-Specific Inhibitors of Vaccinia Orthopoxvirus: Venus Reporter Primary qHTS; Vaccinia virus Venus reporter expression, fluorescence; Potency, µM (doses to about 36.5 µM), inactives show top-dose activity change, negative = inhibition, most hits filed as inhibitors; 0.46% of 330,000 active; calls by dose curve; tested in A549 cells; further: nearly all actives have a fitted effect of over 30% in size
LASV entry inh = qHTS for Inhibitors of binding or entry into cells for Lassa Virus | Lassa virus pseudotype entry inhibition, cell reporter | Potency, µM (series often up to 37.9 µM), for the others: at the highest dose activity change, negative = inhibition, most hits filed as inhibitors | 1.2% of 300,000 active; calls by dose curve; tested in HEK293 cells; further: nearly all actives have a fitted effect of over 50% in size
* marks the source's active call; other numbers are inactive results; i = inactive; ? = inconclusive; / = no result given; [ ] = dose if it differs, or a comment. On the % scale 0 is the no-effect control and ±100 the full control effect; potency means the concentration at half of the fitted maximal effect.

SMILES	Vaccinia mCherry	Marburg entry inh	VACV Venus inh	LASV entry inh
O=C(N/N=C/c1ccccc1)c1[nH]c2ccc(Br)cc2c1-c1ccccc1	?	?	-28%	?
Cc1c(CCCl)c(Cl)n2c(nc3ccccc32)c1C#N	?	5µM*	?	11µM*
Oc1cc(-c2nc3ccccc3s2)cc2c1OCCN(Cc1cn[nH]c1-c1ccc(Cl)cc1)C2	-22%	/	-10%	/
O=C1c2ccccc2CN2C(=O)c3ccccc3CN12	i	-6%	-3%	1%
Cc1ccc(/C=N/Nc2ccc3ccccc3n2)o1	?	1.3µM*	?	5µM*
Cc1c(C(=O)N2CCCC(C)C2)sc2ncnc(NCCN3CCCCC3)c12 (stereo not drawn)	-23%	/	-11%	/
Cc1ccc(NCC(=O)Nc2ccc(F)c(Cl)c2)cc1S(=O)(=O)N1CCOCC1	-13%	/	?	/
Cc1cc(Nc2nc3ccccc3[nH]c2=O)n(-c2ccccc2)n1	7.1µM*	?	8.9µM*	?
O=C(Nc1ccccc1CC[N+](=O)[O-])N1CCN(c2ccccc2)CC1	-4%	10µM*	-1%	-2%
COc1ccc(-c2nnc(Sc3nc4ccccc4o3)c3ccccc23)cc1	8.9µM*	?	11µM*	-6%
CN1C(=O)COC2CCC(C(=O)C3=C(C(=O)O)CCCC3)CC21 (stereo not drawn)	/	11%	/	/
N/C(=N\OC(=O)N1CCOCC1)c1ccccc1	i	?	-26%	12µM*
COc1ccc(-c2nn(-c3ccccc3)cc2/C=N/N=C(N)N)cc1OC	?	10µM*	?	?
CC(C)[C@@H](OCc1ccccc1)[C@H](C)CO/N=C1/[C@H]2CCn3c(=O)n(-c4ccccc4)c(=O)n3[C@H]2[C@H](O)[C@@H]2O[C@H]12	/	25%[14.2 µM]	/	/
CCOC(=O)c1c(CSc2ccccc2)n(C)c2cc(Br)c(O)c(CN(C)C)c12	-17%	?	-18%	?
Cc1cc(CNC(=O)CCN2Cc3cc(Cl)ccc3OC(C)C2)nn1C (stereo not drawn)	-5%	/	-2%	/
O=C(Nc1nc2ccc(Br)cc2s1)c1ccco1	-14%	?	-21%	?
CC(=O)NC(c1ccc(C)cc1)c1cc([N+](=O)[O-])c2cccnc2c1O (stereo not drawn)	13µM*	?	?	?
COc1ccc(S(=O)(=O)NCC(c2cccnc2)N2CCN(c3ccccc3)CC2)cc1C (stereo not drawn)	-17%[1.46 µM]	-2%	10µM*	-19%
COc1cccc(CN2CCc3nnc(CCc4ccccc4)n3CC2)c1OC	-5%	/	3%	/
COC(=O)c1[nH]c2ccc(Br)cc2c1NC(=O)CN1CCN(C2CCCCC2)CC1	/	6.5µM*	/	?
Cc1onc(-c2ccccc2Cl)c1C(=O)Nc1ccccc1C(=O)NC(C)C	-15%	9.2µM*	-22%	?
CCOc1ccc(C(=O)C(CN2CCOCC2)c2ccccc2)cc1 (stereo not drawn)	10µM*	6.5µM*	?	26µM*
Cc1ccc(NC(=O)CN(C)C(=O)Cc2ccc(Cl)c(Cl)c2)cc1	-8%	0%[46.1 µM]	-19%	5%[46.1 µM]
O=C(NCCCN1CCOCC1)c1ccc(Br)cc1	/	?	9%	9%
SMILES	Vaccinia mCherry	Marburg entry inh	VACV Venus inh	LASV entry inh
O=C(CSc1n[nH]c(-c2ccccn2)n1)Nc1ccccc1	7.9µM*	?	-24%	?
COc1cccc(/C=N/NC(=O)C(=O)Nc2ccccc2OC(F)(F)C(F)F)c1O	10µM*	8.9µM*	?	?
COc1cc(CN2CCC(C(=O)NC(c3ccc(F)cc3)c3ccc4ccccc4n3)CC2)cc(OC)c1 (stereo not drawn)	?	/	14µM*	/
Cc1sc2nc(CSc3ccccc3)nc(N3CCC(C(N)=O)CC3)c2c1C	/	-30%	/	-8%
Cc1cnc(-n2ncc(C(=O)NCCN3CCOCC3)c2C2CC2)nc1-c1cccs1	-2%	/	-17%	/
CC(=O)Nc1ccc(S(=O)(=O)N(C)c2ccc(OCC(=O)Nc3ccccc3C(C)=O)cc2)cc1	-4%	?	-13%	-22%
Cc1cccc(/C=N\NC(=O)c2ccc(Cl)cc2)c1O	2.5µM*	5.6µM*	?	11µM*
O=C(CCc1ccccc1)NC1(Cc2ccccc2)CCN(CCc2cccs2)C1=O (stereo not drawn)	-2%	2%	-25%	/
CC(C)(C)c1nnc(N/N=C/c2cc(Br)ccc2O)n(N)c1=O	2.5µM*	?	?	?

Screening data as filed in PubChem BioAssay.
